# The list is not random: actives were taken first. Their share in the collection is about 3.6%.
# Sm TGR inh: S. mansoni TGR enzyme inhibition; Q962Y6; purified TGR, DTNB reduction, TNB absorbance 405 nm; Potency, µM (highest dose often 114 µM), without a hit: at the highest dose activity change, negative = inhibition, usual class: inhibitors; 360,000 tested, 3% active; AID 485364; note: nearly all actives have a fitted effect of over 60% in size
#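 TGR 20 nM + NADPH 100 uM (dispensed conc.), cpd preinc 15 min RT; start with NADPH (500 uM addition) then DTNB (15 mM addition). Kinetic TNB absorbance, 405 nm filter. Four-parameter Hill fit across titration.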
# AmpC inh detg: AmpC beta-lactamase inhibition with detergent present; P00811; AmpC hydrolysis of nitrocefin, absorbance 480 nm, 0.01% Triton; Potency, µM (titrated, usually from 114 µM), inactives show top-dose activity change, negative = inhibition, most hits filed as inhibitors; 370,000 tested, 0.041% active; AID 485294;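 note: 0% = no-compound wells and -100% = no-enzyme wells; nearly all actives have a fitted effect of over 25% in size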
# Target sequence (P00811 whole entry, looked up): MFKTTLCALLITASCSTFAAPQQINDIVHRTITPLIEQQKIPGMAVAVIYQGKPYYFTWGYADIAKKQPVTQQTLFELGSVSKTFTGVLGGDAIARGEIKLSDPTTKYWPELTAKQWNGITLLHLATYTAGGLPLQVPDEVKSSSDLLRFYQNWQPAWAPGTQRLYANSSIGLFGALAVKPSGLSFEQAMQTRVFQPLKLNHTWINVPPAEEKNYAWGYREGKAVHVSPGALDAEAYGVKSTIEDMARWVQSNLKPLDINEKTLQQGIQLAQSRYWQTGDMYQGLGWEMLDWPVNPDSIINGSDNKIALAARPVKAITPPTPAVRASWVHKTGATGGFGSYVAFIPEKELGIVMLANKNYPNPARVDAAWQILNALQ
#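 AmpC (5.3 nM in the dispensed reagent) in 20 mM phosphate pH 7.0 with 0.01% (detergent screen) or 0.0001% Triton X-100 was preincubated with compounds for 15 min at room temperature. Nitrocefin was then added from an 800 uM solution, and hydrolysis was followed at 480 nm.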
# FBPA Giardia inh: blocks Giardia fructose-bisphosphate aldolase activity; purified Giardia FBPA; AID 2451; Potency, µM (top dose mostly 59.6 µM), for inactives: at the top dose activity, negative = inhibition, hits mostly inhibitors; 290,000 tested, 0.71% active; A8B2U2; note: nearly all actives have a fitted effect of over 55% in size
# Target sequence (A8B2U2 whole entry, looked up): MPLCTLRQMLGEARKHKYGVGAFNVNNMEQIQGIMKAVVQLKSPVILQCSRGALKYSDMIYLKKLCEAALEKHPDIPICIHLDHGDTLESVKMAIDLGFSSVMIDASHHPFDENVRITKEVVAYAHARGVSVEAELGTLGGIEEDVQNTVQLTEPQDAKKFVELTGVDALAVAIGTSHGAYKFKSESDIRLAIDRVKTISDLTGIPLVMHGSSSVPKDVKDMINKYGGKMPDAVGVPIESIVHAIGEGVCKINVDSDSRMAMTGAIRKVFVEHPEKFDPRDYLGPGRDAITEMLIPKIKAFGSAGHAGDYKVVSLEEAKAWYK
#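 Giardia FBPA (40 nM reagent) was preincubated 10 min at RT with compound (up to 57.5 uM final), then substrate plus GAPDH/TPI/NAD/arsenate coupling system with diaphorase/resazurin was added; resorufin fluorescence (525/598 nm) was read after 20 min.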
# AmpC no deterg: blocks E. coli AmpC beta-lactamase in detergent-free assay. AmpC nitrocefin hydrolysis, absorbance 480 nm, 0.0001% Triton. Potency, µM (series often up to 57.1 µM), inactives show top-dose activity change, negative = inhibition, actives largely listed as inhibitors. 330,000 tested, 0.52% active;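 note: plate controls were no compound for no effect and no enzyme for full effect; nearly all actives have a fitted effect of over 20% in size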
#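 AmpC (5.3 nM in the dispensed reagent) in 20 mM phosphate pH 7.0 with 0.01% (detergent screen) or 0.0001% Triton X-100 was preincubated with compounds for 15 min at room temperature. Nitrocefin was then added from an 800 uM solution, and hydrolysis was followed at 480 nm.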
# Numbers without * were called inactive; ? = inconclusive; · = no result shown; [ ] = dose if it differs, or a comment. Calls come from the whole dose curve; as a rule, active = well fitted curve in the direction sought with a large enough effect; inconclusive = small, poorly fitted or top-dose-only effect, or another doubt; inactive = no such curve, though single readings can be large; an effect the other way counts as inactive or inconclusive. Unless noted, % is set by controls: 0 for no effect and ±100 for the full control effect; potency is the fitted concentration of half-maximal effect.
SMILES,Sm TGR inh,AmpC inh detg,FBPA Giardia inh,AmpC no deterg
COc1ccc(OC)c(NC(=O)COC(=O)CCNc2ccccc2OC)c1,·,·,·,-6.9%
Cc1cccc(-n2c(O)c(C)c(=O)[nH]c2=S)c1,39.8µM*,2.9%,-5.4%,0.7%
Cc1ccc(N(Cc2cc3ccc(C)cc3[nH]c2=O)C(=O)c2cccs2)cc1,4.1%,-2.2%,4.3%,-11.3%
COc1ccc(C(C)=O)cc1COC(=O)c1ccc(C)c(S(=O)(=O)N2CCOCC2)c1,3.55µM*,-1.8%,·,145.5%
COc1ccc(C2=NN(C(=S)Nc3ccccc3)C(c3ccccc3)C2)cc1 (configuration not stated),0.0%,-5.3%,-6.2%,25.1µM*
O=C(/C=C/c1ccco1)NCc1ccc2c(c1)OCO2,14.1µM*,-0.7%,-3.0%,-25.3%
CCOC(=O)C1CCCN(C2CC(=O)N(c3ccc(NC(C)=O)cc3)C2=O)C1 (configuration not stated),44.7µM*,4.7%,1.6%,-10.4%
Cc1cccc(CS(=O)(=O)Cc2ccc(C(=O)N3CCC4(CC3)OCCO4)o2)c1,?,2.1%,-3.5%,25.8%
Cc1cc(O)c(C(C[N+](=O)[O-])c2ccc(Cl)cc2Cl)c(=O)o1 (configuration not stated),50.1µM*,0.2%,9.5%,-29.3%
O=C1/C(=C/c2ccco2)N=C(N2CCCCC2)N1c1ccccc1,44.7µM*,?,-10.9%,-25.0%
COc1ccc(NC(=O)C2C3C=CC(C3)C2C(=O)NCc2ccco2)c(OC)c1 (configuration not stated),-21.9%,1.6%,0.1%,-11.7%
COc1ccc(OC)c(S(=O)(=O)NCC(c2ccco2)S(=O)(=O)c2ccccc2)c1 (configuration not stated),0.316µM*,-19.6%,·,-22.0%
CC(=O)C1=C(c2ccccc2)NC(=O)NC1c1ccc(O)c(O)c1 (configuration not stated),15.8µM*,-0.9%,-16.6%,-20.9%
Cc1c(C(=O)NCc2cccc(Cl)c2)sc2nc3n(c(=O)c12)CCCC3,14.1µM*,26.9%,·,·
O=C(CC1C(=O)NCCN1Cc1ccc(F)cc1Cl)NCc1ccon1 (configuration not stated),12.6µM*,-1.0%,·,-8.3%
CN(c1ccccc1)S(=O)(=O)c1cccc(C(=O)OCC(=O)NCc2ccco2)c1,56.2µM*,1.9%,10.8%,-6.2%
CS(=O)(=O)c1ccc(S(=O)CC(=O)OCc2ccccc2)c([N+](=O)[O-])c1 (configuration not stated),2.51µM*,-10.9%,?,-5.7%
CCOc1ccc(C(=O)NCCn2cc(SCC(=O)Nc3cc(C)on3)c3ccccc32)cc1,0.1%,-4.6%,2.1%,-18.6%
O=C(NC(=S)Nc1cccc(F)c1)c1cccc([N+](=O)[O-])c1,20µM*,-6.6%,?,-27.7%
Cc1ccc2cc(CN(C(=O)c3ccco3)c3ccccc3)c(=O)[nH]c2c1,31.6µM*,?,-21.9%,-16.8%
Clc1cccc(Cl)c1C1Nc2cccc3cccc(c23)N1,3.16µM*,5.2%,-29.7%,-29.6%
CCCNC(=O)CS(=O)Cc1nc(-c2ccccc2C)oc1C (configuration not stated),50.1µM*,?,2.2%,0.2%
Cc1ccc(C2=NN(C(=O)CCl)C(c3cccs3)C2)o1 (configuration not stated),3.16µM*,-7.0%,-0.8%,-10.5%
CCCC1=[N+](CC(=O)c2ccccc2)CCn2cccc21,-6.4%,-5.5%,-1.0%,-24.3%
Cn1cnc([N+](=O)[O-])c1Oc1ccc2ccccc2c1,14.1µM*,-0.5%,-22.5%,-5.5%
SMILES,Sm TGR inh,AmpC inh detg,FBPA Giardia inh,AmpC no deterg
COc1cccc(C2=NN(C(=O)CCCC(=O)O)C(c3cccs3)C2)c1 (configuration not stated),9.6%,-17.2%,22.4%,-27.8%
COCCCNC(=O)CN(CCc1ccccc1)S(=O)(=O)c1ccc(C)cc1,4.7%,4.2%,0.2%,137.3%
Cc1oc(-c2ccc(Cl)cc2)nc1CS(=O)CC(=O)NCc1ccc2c(c1)OCO2 (configuration not stated),14.1µM*,-8.3%,-9.9%,58.4%
Cc1ccc(C2C(C(=O)c3sc(C)nc3C)=C(O)C(=O)N2CCN2CCOCC2)o1 (configuration not stated),39.8µM*,-2.6%,-21.4%,-7.0%
O=C(Nc1nc2ccccc2[nH]1)NC1CCCCC1,-3.7%,-4.5%,4.0%,-44.8%
O=C(O)c1ccc(N/N=C/C(Br)=C/c2ccccc2)cc1,1.12µM*,-3.2%,9.3%,-56.9%
Cn1c(SCC(=O)NC2CCCCC2)nnc1-c1ccncc1,2.2%,?,7.1%,-0.2%
Cc1onc(-c2c(F)cccc2Cl)c1C(=O)N1CCOC12CCCCC2,-2.6%,2.8%,3.8%,1.7%
CCOC(=O)C(=Cc1ccc(F)cc1)C(=O)OCC,15.8µM*,-7.1%,?,-10.2%
Cc1ccc2c(c1)Oc1ccc(NC(=O)CCCl)cc1C(=O)N2,0.2%,?,-1.6%,20µM*
Cc1ccc(Nc2nc(N)nc(CN3CCN(C)CC3)n2)cc1,-1.3%,-9.7%,-7.1%,-25.3%
O=C(c1ccccc1)N1N=C(c2ccco2)CC1c1cccs1 (configuration not stated),35.5µM*,-2.1%,-0.3%,-23.8%
O=C(Nc1cccc(C(F)(F)F)c1)c1ccc(Cn2cc(Br)cn2)o1,-23.5%,?,-3.0%,-20.9%
COc1ccc(N2CCN(C(=O)Cn3nc(Cc4cccnc4)c4ccccc4c3=O)CC2)cc1,-10.3%,-2.1%,·,·
CC(C(=O)O)n1nnc2ccccc21 (configuration not stated),9.4%,5.0%,4.5%,-9.3%
CN1c2ccccc2N(C)C1(C)c1ccccc1,44.7µM*,-17.1%,?,25.5%
COc1ccc2c3c1OC1C(O)C=CC4C(C2)[N+](C)(C)CCC341 (configuration not stated),-26.3%,39.8µM*,-27.8%,?
COc1ccc(S(=O)(=O)Cc2ccc(C(=O)N3CC(C)CC(C)C3)o2)cc1 (configuration not stated),?,?,-10.1%,44.8%
COc1ccccc1CNC(=O)c1ccc(CS(=O)(=O)c2c(Cl)cccc2Cl)o1,-7.4%,?,·,·
COC(=O)C(CCSC)NS(=O)(=O)c1ccccc1Br (configuration not stated),·,·,8.2%,·
COCCN(Cc1ccc(F)cc1)C(=O)c1cc2ccccc2oc1=O,-6.3%,?,16.7%,2.7%
C[CH2][Hg][S]c1ccccc1C(=O)O,·,·,12.6µM*,·
CCN1C(=O)/C(=C/c2cccs2)N(C)C1=S,0.9%,-12.4%,0.8%,-12.0%
CCOc1cc(CNc2ccc(O)cc2)ccc1OCc1ccc(Cl)cc1Cl,?,0.2%,15.8µM*,?
O=c1ccc2c(o1)/C(=C/C=C(Cl)Cl)CCC2,22.4µM*,9.9%,?,-6.3%
O=C(C/C=N\OCc1ccc([N+](=O)[O-])cc1)Nc1ccc(Br)cc1,5.3%,1.1%,0.0%,?
CCOc1ccc(NC(=O)C(=O)NCCCn2ccnc2)cc1,-11.0%,-4.5%,4.4%,0.159µM*
Cc1ccc(CNC(=O)CC(C)S(=O)(=O)c2ccc3c(c2)NC(=O)CO3)cc1 (configuration not stated),3.9%,-0.8%,·,-21.0%

# High-throughput results from PubChem.
